Screens: PubChem BioAssay, several laboratories
Only some compounds are listed: those with a hit (about 4.2% of all), similar ones and a draw of the others.
FXN GAA850 act: increases GAA850 frataxin promoter reporter activity; activation, % at 6 µM; actives 0.56% (n = 360,000); HEK293 lucGAA850 FXN promoter luciferase reporter, 24 h; percent of 10 µM SAHA response;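 active = activation above the average of all compounds screened plus 3 SD, cutoff fixed separately per campaign, cut at about 7.5% in these data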
Wnt bcat act: Wnt/beta-catenin pathway activation | Wnt/beta-catenin reporter cell assay, activator, plate reader | activation, % at 9.35 µM | actives 1.2% (n = 300,000) | AID 743398; in the data active = activation above about 30%, passing the limit was not always enough; inconclusive = no clear call, values can overlap the other calls
esBAF inh: blocks esBAF chromatin remodeling in mouse ES cells; Bmi1-luciferase knock-in reporter, 24 h; 100% = twice the neutral-well signal; reporter increase, % at 12.5 µM; actives 2% (n = 350,000); AID 602393; in the data active = activation above about 40%; inconclusive = no clear call, values can overlap the other calls;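 note: a rise in the Bmi1 reporter signal indicates esBAF inhibition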
AHR activator: human AHR activation. P35869. AHR-responsive luciferase reporter cells, luminescence. activation, % at 5 µM. actives 2.5% (n = 320,000); in the data active = activation above about 47%
Target sequence (P35869 whole entry, looked up): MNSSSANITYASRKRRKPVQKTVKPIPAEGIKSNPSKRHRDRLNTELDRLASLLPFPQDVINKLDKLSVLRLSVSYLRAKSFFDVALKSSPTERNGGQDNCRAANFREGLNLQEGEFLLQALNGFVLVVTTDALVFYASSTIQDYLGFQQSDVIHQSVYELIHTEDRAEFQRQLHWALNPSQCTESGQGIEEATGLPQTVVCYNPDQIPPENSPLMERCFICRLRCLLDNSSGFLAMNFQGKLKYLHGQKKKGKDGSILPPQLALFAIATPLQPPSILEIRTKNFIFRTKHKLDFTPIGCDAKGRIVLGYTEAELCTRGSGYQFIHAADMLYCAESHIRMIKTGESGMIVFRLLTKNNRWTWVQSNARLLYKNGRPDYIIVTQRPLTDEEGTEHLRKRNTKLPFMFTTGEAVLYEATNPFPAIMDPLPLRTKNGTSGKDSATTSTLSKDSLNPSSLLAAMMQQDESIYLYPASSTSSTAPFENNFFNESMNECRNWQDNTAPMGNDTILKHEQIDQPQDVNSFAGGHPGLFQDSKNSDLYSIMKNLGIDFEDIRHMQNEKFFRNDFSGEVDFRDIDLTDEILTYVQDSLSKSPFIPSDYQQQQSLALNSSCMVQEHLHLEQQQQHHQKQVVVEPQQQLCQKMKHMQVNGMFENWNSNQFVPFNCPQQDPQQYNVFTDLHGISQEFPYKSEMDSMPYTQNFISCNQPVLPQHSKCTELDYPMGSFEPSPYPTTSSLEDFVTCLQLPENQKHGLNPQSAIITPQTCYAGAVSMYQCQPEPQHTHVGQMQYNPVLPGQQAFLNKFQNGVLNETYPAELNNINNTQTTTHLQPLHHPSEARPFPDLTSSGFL
MITF TRPM1 HTS: MITF TRPM1 promoter activation in melanoma cells | activation, % at 12.5 µM | actives 0.75% (n = 300,000) | SK-MEL-5 TRPM1-promoter luciferase, 24 h; % of positive control, neutral wells = 0;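 active = mean activation of at least 80% with every replicate also reaching 80%; inconclusive = mean reaches 80% but some replicate falls short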
GAA30 FXN cntr: activates GAA30 frataxin promoter, counter-screen for GAA850 activators; shares compounds with FXN GAA850 act; HEK293 lucGAA30 FXN promoter luciferase, 24 h; DMSO = 0%, 5 µM ipriflavone = 100%; activation, % at 6 µM; actives 66% (n = 1,900);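 active = mean activation above the mean of solvent-only control wells plus 3 SD, cut at about 22% in these data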;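 note: counterscreen of GAA850 promoter hits where activity marks nonselective or luminescence artifacts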
GAA850 confirm: GAA850 FXN promoter activation confirmation. shares compounds with FXN GAA850 act. activation, % at 6 µM. actives 86% (n = 1,900). AID 588351. HEK293 lucGAA850 FXN promoter luciferase reporter, 24 h; 100% = activation by SAHA;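 active = mean activation above a set limit taken from the primary screen, cut at about 8% in these data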
Large screens that a line does not name were inactive (follow-up assays come after a bar, where shown).

COCC(=O)N(C)C[C@@H]1Oc2ncc(C#CCC3CCCC3)cc2C(=O)N([C@H](C)CO)C[C@@H]1C	none (no result: FXN GAA850 act, Wnt bcat act, AHR activator, MITF TRPM1 HTS)
Oc1csc(Cc2nc(-c3ccc(Br)cc3)cs2)n1	FXN GAA850 act 7.6, AHR activator 78 (no result: esBAF inh) | GAA30 FXN cntr 96 | GAA850 confirm 38
O=C(C[C@H]1C[C@H]2c3cc(NC(=O)NC4CCCC4)ccc3O[C@H]2[C@H](CO)O1)NCc1ccc(Oc2ccccc2)cc1	none (no result: FXN GAA850 act, Wnt bcat act, AHR activator, MITF TRPM1 HTS)
COC(=O)c1cc(Cl)c(NC(=O)c2ccc(F)cc2)cc1OC	none (no result: esBAF inh)
CC(C)(C)c1cc(C(=O)NCCCn2ccnc2)cc(C(C)(C)C)c1	none
CC(=O)Nc1ncnc2c1c(-c1ccc(Cl)cc1)nn2C(C)(C)C	FXN GAA850 act 11 (no result: esBAF inh) | GAA30 FXN cntr inactive | GAA850 confirm 10
CCOC(=O)c1c(NC(=O)c2cccnc2Cl)sc(C(=O)N(C)C)c1C	FXN GAA850 act 10 (no result: esBAF inh) | GAA30 FXN cntr inactive | GAA850 confirm inactive
Cc1c(C(=O)OCCOC(C)C)[nH]c2c1C(=O)CC(C)(C)C2	FXN GAA850 act 10.0, esBAF inh inconclusive | GAA30 FXN cntr 35 | GAA850 confirm 13
c1ccc2c(c1)C1=NCCN1c1ccccc1-2	FXN GAA850 act 33 (no result: esBAF inh, AHR activator, MITF TRPM1 HTS) | GAA30 FXN cntr inactive | GAA850 confirm 150
COc1ccc(NC(=O)Nc2ccc3c(c2)CC(=O)N([C@H](C)CO)C[C@H](C)[C@H](CN(C)S(=O)(=O)c2ccc(F)cc2)O3)cc1	none (no result: FXN GAA850 act, Wnt bcat act, AHR activator, MITF TRPM1 HTS)
ClC(/C=N/n1cnnc1)=C/c1ccccc1	FXN GAA850 act 7.8 (no result: esBAF inh, MITF TRPM1 HTS) | GAA30 FXN cntr 59 | GAA850 confirm 30
Cc1ccc(OCCCCNC(C)c2ccccc2)c(C)c1 (stereo unspecified)	FXN GAA850 act 7.7 (no result: MITF TRPM1 HTS) | GAA30 FXN cntr 24 | GAA850 confirm 8.8
Oc1ccc(/C=N/Nc2ccnc3cc(Cl)ccc23)c(O)c1	FXN GAA850 act 12 | GAA30 FXN cntr 60 | GAA850 confirm 19
COC(=O)c1ccc(NN=Nc2ccc(C)cc2)cc1	FXN GAA850 act 7.8 (no result: Wnt bcat act, esBAF inh) | GAA30 FXN cntr 84 | GAA850 confirm 31
Nc1c(C(=O)O)sc2nc3c(cc12)CCCC3	none (no result: esBAF inh, MITF TRPM1 HTS)
Clc1ccc(NNc2ccnc3cc(Cl)ccc23)cc1	none (no result: Wnt bcat act, MITF TRPM1 HTS)
NC(=O)C1CC(=O)N(c2ccc(OCc3ccc(Cl)cc3)cc2)C1 (stereo unspecified)	FXN GAA850 act 8.3, esBAF inh inconclusive | GAA30 FXN cntr 74 | GAA850 confirm 25
C[C@H]1CN([C@@H](C)CO)C(=O)Cc2cc(NC(=O)CCN3CCOCC3)ccc2O[C@@H]1CN(C)S(=O)(=O)c1ccc(Cl)cc1	none (no result: FXN GAA850 act, Wnt bcat act, AHR activator, MITF TRPM1 HTS)
O=C([C@H]1[C@H](CO)[C@H]2Cn3c(ccc(/C=C/c4ccccc4)c3=O)[C@@H]1N2)N1CCCCC1	none (no result: FXN GAA850 act, Wnt bcat act, AHR activator, MITF TRPM1 HTS)
COc1ccc(S(=O)(=O)N[C@H]2CC[C@@H](CC(=O)NCCc3ccccc3)O[C@@H]2CO)cc1	none (no result: FXN GAA850 act, Wnt bcat act, AHR activator, MITF TRPM1 HTS)
CN(C)/C=C/C(=O)c1ccc(Oc2ccccc2)cc1	FXN GAA850 act 7.8, esBAF inh 50.9 | GAA30 FXN cntr 103.0 | GAA850 confirm 33.3
COc1ccc(C(=O)NOCc2ccccc2)cc1	none
CC[C@@]1(C(=O)OC)N[C@H](CN(C)C(=O)Nc2ccccc2)[C@@H]2C(=O)N(Cc3ccccc3)C(=O)[C@@H]21	FXN GAA850 act 12 | GAA30 FXN cntr inactive | GAA850 confirm inactive
CC(C)SCC(=O)Nc1ncc2c(n1)-c1ccccc1CC2	none
O=C(CSc1nccn1Cc1ccco1)Nc1ccc(F)cc1	none
C[C@H]1CCCCO[C@@H](CN(C)C(=O)CCC(F)(F)F)[C@@H](C)CN([C@@H](C)CO)C(=O)c2cc(NS(=O)(=O)c3ccccc3)ccc2O1	none (no result: FXN GAA850 act, Wnt bcat act, AHR activator, MITF TRPM1 HTS)
CCOC(=O)CS(=O)(=O)c1nc(-c2ccc(F)cc2)cc(C(F)(F)F)n1	FXN GAA850 act 21.4 (no result: Wnt bcat act) | GAA30 FXN cntr inactive | GAA850 confirm inactive
Cc1c(C=O)c2cc(OCc3ccccc3)ccc2n1C	FXN GAA850 act 7.7, esBAF inh 70 (no result: MITF TRPM1 HTS) | GAA30 FXN cntr 105 | GAA850 confirm 32
COc1ccc(C(=O)NCCN(C)C)c2nc3ccccc3cc12	FXN GAA850 act 10 (no result: esBAF inh, AHR activator, MITF TRPM1 HTS) | GAA30 FXN cntr inactive | GAA850 confirm 71
CC(=O)Nc1ccc(/C=N/N2CCCCC2)cc1	FXN GAA850 act 7.6, esBAF inh 61.6 | GAA30 FXN cntr 86.5 | GAA850 confirm 29.3
